# According to PubChem BioAssay (Tox21):
# Values joined by “and” are separate entries in the source; they are usually repeats but may differ in a detail not shown here. Equal entries are not always repeated. Records with an inconclusive call do not appear. Some compounds were tested as several samples or in several runs, with calls that do not always agree. Active and inactive are the calls of the source. The call rests on the fitted dose curve; in most records, active means well fitted cell-killing curve with a large enough effect in the repeat runs; inconclusive means weak or mixed curves; inactive means flat fitted curve, though single readings scatter.
# Assay: qHTS RealTime-Glo MT Cell Viability Assay in HepG2 cells - 24 hour (AID 1224867); further: nearly all actives have a fitted effect of over 50% in size
# Conditions: RealTime-Glo luminescence; series mostly up to 76.8 µM; activity change, negative = cytotoxicity: at the top concentration
# Source text: U.S. Tox21 Program National Center for Advancing Translational Sciences [NCATS] NIH Chemical Genomics Center [NCGC] U.S. Environmental Protection Agency [EPA] National Institutes of Environmental Health Sciences [NIEHS] National Toxicology Program [NTP] U.S. Food and Drug Administration [FDA] Tox21 Assay Overview: Measure of cell viability is critical in the cell-base assay. Analysis of cell viability is necessary for the characterization of cell responses to cytotoxic drugs and environmental stress. A RealTime-Glo MT Cell Viability Assay to monitor cell viability in real time of continues cell culture during 40 hours of compound treatment was used to screen Tox21 10K library compounds in HepG2 cells. The RealTime-Glo MT Cell Viability Assay is a nonlytic, homogeneous, bioluminescent method to measure cell viability in real time using a simple, plate-based method. The assay involves adding NanoLuc luciferase and a cell-permeant prosubstrate to cells in culture. Viable cells reduce the proprietary prosubstrate to generate a substrate for NanoLuc luciferase. This substrate diffuses from cells into the surrounding culture medium, where it is rapidly used by the NanoLuc Enzyme to produce a luminescent signal. The signal correlates with the number of viable cells, making the assay well suited for cytotoxicity studies.
# Tox21 Assay Protocol Summary: The mixture of HepG2 cell suspension and reagents were dispensed at 600cells/6 ul/well in 1536-well tissue culture treated black solid bottom plates using a Multidrop dispenser. After the assay plates were incubated at a 37 C/5% CO2 incubator for 5 hours, 23 nL of compounds dissolved in DMSO, positive and negative controls was transferred to the assay plate by a pintool work station. The plates were incubated at 37 C for 40 hours. The luminescence intensity were measured at 0h, 8h, 16h, 24h, 32h and 40h time points using ViewLux plate reader during compound treatment.
# On the % scale 0 is the no-effect control and ±100 the full control effect; potency means the concentration at half of the fitted maximal effect.
Structure (SMILES),"activity change, negative = cytotoxicity",Potency
Nc1ccc(N=Nc2ccc(-c3ccc(N=Nc4c(S(=O)(=O)O)cc5cc(S(=O)(=O)O)c(N=Nc6ccccc6)c(O)c5c4N)cc3)cc2)c(N)c1,3.94% [at 35.3 µM] (inactive),–
Brc1ccccc1,0.183% (inactive),–
Clc1ccc(C(OCCN2CCCCC2)c2ccccc2)cc1 (stereo not given),-23% [at 35.3 µM] (inactive),–
C=CC(=O)OCCCCO,-21.6% (inactive),–
CC(Cl)C(C)Cl (stereo not given),-0.0045% (inactive),–
O=C(CCl)c1ccc(Cl)cc1Cl,–,inactive and 19 µM (active)
CC(=O)C(C)(C)C,-3.19% (inactive),–
COCCOCCO,6.34% (inactive),–
CCCCN(N=O)C(=N)N[N+](=O)[O-],1.31% (inactive),–
CC(=O)c1cc2c(cc1C)C(C)(C)C(C)CC2(C)C (stereo not given),-16.8% (inactive),–
Cc1ccccc1CCl,3.3% (inactive),–
COC1=CC(=O)O[C@@H](CCc2ccccc2)C1,-0.233% (inactive),–
CC/C(=N\OC/C=C/Cl)C1=C(O)CC(C2CCOCC2)CC1=O (stereo not given),3% (inactive),–
O=C(Nc1ccccc1)Nc1ccnc(Cl)c1,-23.7% (inactive),–
Cc1cc(=O)[nH]o1,2.38% (inactive),–
O=C(NC(=O)c1c(F)cccc1F)Nc1ccc(OC(F)(F)C(F)OC(F)(F)F)c(Cl)c1 (stereo not given),-9.41% [at 35.3 µM] (inactive),–
CCOP(=S)(OCC)Oc1cc(Cl)c(Br)cc1Cl,-5.88% (inactive),–
CCOC(=O)COc1cc(-c2nn(C)c(OC(F)F)c2Cl)c(F)cc1Cl,-9.74% (inactive),–
N#C/C(N)=C(/N)C#N,0.94% (inactive),–
COC(=O)C(Cl)C(=O)OC,0.557% [at 35.3 µM] (inactive),–

Structure (SMILES),"activity change, negative = cytotoxicity",Potency
N#Cc1ccc(Cl)cc1,1.58% (inactive),–
CCOC(=O)[C@]1(c2ccccc2)Oc2ccccc2[C@@H]1N,-3.55% (inactive),–
CCCC(Cn1cncn1)c1ccc(Cl)cc1Cl (stereo not given),-20.4% (inactive),–
CC(=O)CCC(C)=O,0% (inactive),–
CC(C)N(CCC(C(N)=O)(c1ccccc1)c1ccccn1)C(C)C (stereo not given),0.17% [at 35.3 µM] (inactive),–
C=CC(=O)OCC(C)C,3.08% (inactive),–
O=C1CN=C(c2ccccc2)c2cc(Cl)ccc2N1CC1CC1,-9.98% (inactive),–
CNP(=O)(OC)Oc1ccc(C(C)(C)C)cc1Cl (stereo not given),-13.1% (inactive),–
c1ccc(CN2CCNCC2)cc1,0.947% [at 200 µM] (inactive),–
CCCCN=C=O,2.48% (inactive),–
Cn1sc(Cl)cc1=O,0.736% (inactive),–
O=C1c2ccccc2C(=O)C1C(=O)C(c1ccccc1)c1ccccc1,-6.91% [at 35.3 µM] (inactive),–
CCOP(=O)(OCC)O/C(=C/Cl)c1ccc(Cl)cc1Cl,-20.8% (inactive),–
C=CCOC(C)=O,-2.78% (inactive),–
O=C(CBr)c1ccccc1,-13.3% (inactive),–
C=CCC1([C@H](C)CCC)C(=O)NC(=O)NC1=O,-1.19% (inactive),–
O=C(O)c1ccccc1C(=O)Nc1cccc2ccccc12,1.53% (inactive),–
O=C(NCc1cccnc1)Nc1ccc([N+](=O)[O-])cc1,-1.6% (inactive),–
CCOS(C)(=O)=O,-0.436% (inactive),–
ClCCCCBr,0.76% (inactive),–
